Compound activity (PubChem)
The list is not random: actives were taken first. Their share in the collection is about 19%.
DT40 TDP1 no CPT: qHTS for Inhibitors of human tyrosyl-DNA phosphodiesterase 1 (TDP1): qHTS in cells in absence of CPT; DT40 Tdp1-/- hTDP1 cells, no CPT, ATP luminescence, 48 h; Potency, µM (highest dose often 46.2 µM), for the others: at the highest dose activity change, negative = growth inhibition, actives largely listed as inhibitors; 420,000 compounds, 15% hits; AID 686978, 2013; also: potency is read from the fitted curve at half-maximal effect; % is scaled to controls: 0 for no effect and ±100 for the full control effect; nearly all actives have a fitted effect of over 55% in size
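DT40 Tdp1-/-;hTDP1 cells, no CPT (DMSO vehicle only), 400 cells/well; compounds pin-transferred; ≥48 hr, 37 °C; CellTiter-Glo 30 min RT dark, luminescence read.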
HepG2 tox: kills HepG2 cells in TGF-b inhibitor counter-screen; AID 588856; Potency, µM (titrated, usually from 46.1 µM), inactives show at the top dose activity change, negative = cytotoxicity, hits mostly cytotoxic; 410,000 compounds, 0.76% hits; HepG2 CAGA-GFP viability, ATP luminescence, 18 h; also: potency is read from the fitted curve at half-maximal effect
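CellTiter-Glo luminescence gave cytotoxicity after 18 hours at 37 degrees C. The cells were HepG2 CAGA-GFP in 1% FBS DMEM, stimulated with 500 pg/mL TGF-beta after compound addition. %Activity was normalised to no-cell wells (complete cell-killing) and DMSO (no toxicity), and curves were fitted and classified.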
TDP1 block: blocks human tyrosyl-DNA phosphodiesterase 1; recombinant TDP1, AlphaScreen DNA substrate cleavage; Potency, µM (series often up to 130 µM), for inactives: at the highest dose activity change, negative = inhibition, actives largely listed as inhibitors; 350,000 compounds, 0.28% hits; AID 485290; also: potency is read from the fitted curve at half-maximal effect; % is scaled to controls: 0 for no effect and ±100 for the full control effect; nearly all actives have a fitted effect of over 40% in size
Target sequence (Q9NUW8 whole entry, looked up): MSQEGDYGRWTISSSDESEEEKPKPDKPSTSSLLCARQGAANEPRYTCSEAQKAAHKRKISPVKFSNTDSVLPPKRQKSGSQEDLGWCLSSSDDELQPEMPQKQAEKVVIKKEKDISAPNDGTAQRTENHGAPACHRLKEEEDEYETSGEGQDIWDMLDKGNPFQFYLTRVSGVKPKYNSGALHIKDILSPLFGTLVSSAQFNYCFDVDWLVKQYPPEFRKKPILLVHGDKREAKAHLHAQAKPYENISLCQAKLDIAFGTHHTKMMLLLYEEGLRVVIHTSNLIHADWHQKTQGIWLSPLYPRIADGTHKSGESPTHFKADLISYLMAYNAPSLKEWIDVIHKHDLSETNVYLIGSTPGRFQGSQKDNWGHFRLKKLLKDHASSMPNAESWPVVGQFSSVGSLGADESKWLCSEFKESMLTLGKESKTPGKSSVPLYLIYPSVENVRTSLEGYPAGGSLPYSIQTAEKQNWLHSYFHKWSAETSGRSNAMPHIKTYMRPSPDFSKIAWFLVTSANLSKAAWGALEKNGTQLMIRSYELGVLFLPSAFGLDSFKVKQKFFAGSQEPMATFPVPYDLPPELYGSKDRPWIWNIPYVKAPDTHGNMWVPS
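Recombinant human Tdp1 (E. coli-expressed, 1 nM final) preincubated with compounds 15 min at room temperature, then 5'-biotin/3'-phosphotyrosine-FITC DNA substrate (15 nM final) added for 5 min. AlphaScreen beads (10 ug/ml final) added 10 min; cleavage lowers signal.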
TGFb SMAD3 inh: blocks TGF-b signaling. HepG2 CAGA-GFP TGF-b/SMAD3 reporter, GFP fluorescence, 18 h; TGF-beta stimulated, 500 pg/mL final. Potency, µM (doses to about 46.1 µM), for inactives: at the top dose activity, negative = inhibition, hits mostly inhibitors. AID 588855. 410,000 compounds, 1.2% hits; also: potency is read from the fitted curve at half-maximal effect; % is scaled to controls: 0 for no effect and ±100 for the full control effect; nearly all actives have a fitted effect of over 65% in size
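Inhibition of TGF-beta-driven CAGA-GFP reporter expression in HEPG2 cells is measured by cellular GFP fluorescence after 18 h stimulation with 500 pg/mL recombinant TGF-beta in 1% FBS medium at 37 degrees C.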
IL1B secr inh: inhibitors of inflammasome signaling (IL-1 beta secretion). THP-1 LPS/ATP IL-1B secretion, AlphaLISA, 16 h; hits give low values. activity change, % at 57.5 µM. 360,000 compounds, 4.7% hits. AID 743279; in the data active = activity change below about -50%; inconclusive = mostly about -30% to -49%; also: % is scaled to controls: 0 for no effect and ±100 for the full control effect
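Secreted IL-1B measured by AlphaLISA bead assay after 16 h compound exposure of THP-1 cells; compounds (final up to 57.5 uM) added 1 h before LPS (250 ng/mL) and ATP (1.25 mM) stimulation; lower signal means less secretion.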
TDP1 cell CPT: DT40-hTDP1 cell growth loss with CPT | chicken DT40 Tdp1-/-;hTDP1 cells + 20 nM CPT, ATP luminescence, 48 h | Potency, µM (highest dose often 46.2 µM), without a hit: top-dose activity change, negative = growth inhibition, hits mostly inhibitors | 420,000 compounds, 12% hits; also: potency is read from the fitted curve at half-maximal effect; % is scaled to controls: 0 for no effect and ±100 for the full control effect; nearly all actives have a fitted effect of over 55% in size
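Chicken DT40 Tdp1-/- cells complemented with human TDP1, 400 cells/well, exposed to compounds plus 20 nM camptothecin for at least 48 h at 37 C; viability read as ATP content by CellTiter-Glo luminescence.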
An asterisk follows results filed as active; ? = inconclusive; · = no result shown; ! = a repeat was not active; [ ] = another dose, or the depositor's remark. Unless noted, calls follow the shape of the dose curve; as a rule, active = well fitted curve in the direction sought with a large enough effect; inconclusive = small, poorly fitted or top-dose-only effect, or another doubt; inactive = no such curve, though single readings can be large; an effect the other way counts as inactive or inconclusive.

SMILES	DT40 TDP1 no CPT	HepG2 tox	TDP1 block	TGFb SMAD3 inh	IL1B secr inh	TDP1 cell CPT
NNc1nc(-c2ccccc2)cc(-c2ccccc2O)n1	?	-24.5%	7.9%	5.0%	-8.8	?
C[C@@H]1CN([C@H](C)CO)C(=O)CCCn2nncc2CO[C@H]1CN(C)Cc1cccc(C(F)(F)F)c1	-1.1%	-43.8%	·	-5.3%	-2.3	20.6µM*
O=C(c1ccc(Cl)c([N+](=O)[O-])c1)N(Cc1ccc(F)cc1)C1CCS(=O)(=O)C1 (configuration not stated)	?	-1.6%	-1.2%	0.0%	-94.7*	6.2%
CCOC(=O)c1cnc(SCC(=O)Nc2ccc(N3CCOCC3)c(Cl)c2)nc1N	12.6µM*	-3.4%	2.9%	-4.5%	-8.5	?
Cc1ccc(C(=O)NCC(=O)OCC(=O)Nc2ncc(C(F)(F)F)cc2Cl)cc1	22.3%	11.6%	0.6%	-2.6%	0.0	-4.6%
Nc1nc(-c2ccccc2)cc(-c2ccccc2O)n1	?	-47.4%	?	?	-60.7*	?
COc1cc2c(cc1NC(=O)c1ccccc1-c1ccccc1C(=O)O)-c1ccccc1C2	-7.8%	-15.3%	·	-4.1%	-19.7	0.1%
NC(=O)C1CCN(C(=O)CC2(CC(=O)O)CCCC2)CC1	-2.1%	-9.6%	0.9%	-5.1%	-6.8	7.6%
CCN(CC)c1ccc(/C=N/NC(=O)c2cnccn2)cc1	1.64µM*	2.0%	6.9%	-0.5%	13.1	1.3µM*
COc1cccc(-c2nnc3sc(-c4cccs4)nn23)c1	16.4µM*	-22.4%	7.3%	1.0%	?	14.6µM*
O=C(COc1ccccc1C(=O)Nc1cccc([N+](=O)[O-])c1)Nc1ccc(Br)cc1	15.8µM*	-20.8%	·	?	·	7.94µM*
CN1C(=O)/C(=N\OC(=O)c2ccccc2Cl)c2ccccc21	23.1µM*	-0.7%	2.5%	?	-23.2	23.1µM*
CC1(c2ccc3ccccc3c2)NC(=O)N(CC(=O)N2CCN(S(=O)(=O)c3ccccc3F)CC2)C1=O (configuration not stated)	23.1µM*	-15.3%	2.5%	-7.4%	-2.5	?
CC(=O)N1CCN(c2nc(-c3cccs3)nc3ccccc23)CC1	?	0.8%	0.0%	-22.4%	-86.2*	-7.0%
COc1ccc(CNc2ccc(S(N)(=O)=O)cc2)cc1	?	-0.2%	0.0%	-23.0%	18.2	-25.6%
Cc1cc(C)nc(NC(=O)c2cc([N+](=O)[O-])cc([N+](=O)[O-])c2)n1	?	-47.6%	-2.6%	?	25.5	-5.5%
CC[C@@H](C)C(NC(=O)OC(C)(C)C)c1cn([C@@H](Cc2cc3ccccc3[nH]2)C(=O)N2CCN(C(=O)OC(C)(C)C)CC2)nn1 (some centres not stated)	23.1µM*	1.5%	7.7%	?	?	23.1µM*
CCc1ccc2nc(Nc3nc(COC)cc(=O)[nH]3)nc(C)c2c1	23.1µM*	-12.6%	-5.9%	0.8%	?	9.2µM*
CN(C)c1ccc(CNC(=O)c2ccc(NC(=O)N3CCCCc4ccccc43)cc2)cc1	?	-15.6%	13.6%	-17.7%	·	?
Cc1cc(/C=C(\C#N)C(=O)O)c(C)n1C1CC1	-15.8%	-19.2%	5.6%	?	-5.2	-10.8%
COc1ccc2c(c1)C=C(CN1CCC(CO)(CCc3ccccc3)CC1)CO2	?	-24.3%	6.2%	-23.6%	-60.1*	?
CC(=O)c1ccc(OCCCC(=O)NNC(=O)c2ccccn2)cc1	14.6µM*	-1.9%	1.5%	13.3%	138.2	?
CCO[C@H]1OC(C(=O)N2CCN(Cc3ccccc3)CC2)=C[C@@H](C)[C@@H]1CCCO	?	5.9%	0.0%	6.3%	9.5	?
Cc1cc(C)c(S(=O)(=O)N(C)c2ccccc2)c(C)c1	-9.2%	-8.0%	-2.6%	-1.6%	?	?
Cc1noc(-c2ccccc2OCC(=O)Nc2cccc([N+](=O)[O-])c2)n1	-28.5%	0.7%	11.4%	-8.5%	·	?
SMILES	DT40 TDP1 no CPT	HepG2 tox	TDP1 block	TGFb SMAD3 inh	IL1B secr inh	TDP1 cell CPT
Cc1cc(C(=O)CSc2nncs2)c(C)n1-c1ccc2c(c1)OCO2	17.8µM*	-22.4%	8.3%	-21.3%	-69.2*	20.6µM*
Cc1ccc(C2Nc3cc(C)c(C)cc3-n3c(-c4ccccc4)c4c(=O)n(C)c(=O)n(C)c4c32)o1 (configuration not stated)	9.2µM*	-20.6%	11.4%	-22.3%	·	7.31µM*
Cc1nn(C)c(C)c1/C=N/N=C1\CCC2C3CCc4cc(O)ccc4C3CCC12C (configuration not stated)	11.6µM*	-19.8%	3.6%	-0.4%	-8.1	?
CCOC(=O)c1ccc(N=C2NC(=O)CS2)cc1	-9.7%	-0.3%	0.0%	0.0%	-7.3	-8.7%
CCCCCCCC(=O)N1CCN(c2cc3c(cc2F)c(=O)c(C(=O)O)cn3CC)CC1	?	0.8%	·	-0.1%	10.7	23.1µM*
CC1CCCN(C(=O)NC2CC(=O)N(c3ccc4c(c3)OCCO4)C2)C1 (configuration not stated)	-6.7%	-2.2%	10.8%	0.0%	9.8	-13.5%
CC1Cc2ccccc2N1C(=O)CO/N=C/c1ccccc1OC(F)F (configuration not stated)	20.6µM*	-4.1%	0.0%	-19.4%	-29.1	?
CCOC(=O)c1ccccc1NC(=O)CSc1ncc(CO)n1Cc1ccc(C)cc1	-80.8%	-30.5%	0.6%	-14.2%	·	14.6µM*
COc1ccc(-c2noc(CCC(=O)NCc3ccco3)n2)cc1	-27.1%	-2.4%	-5.1%	-16.6%	7.8	-17.0%
C[C@@H]1CN([C@@H](C)CO)C(=O)CCCn2nncc2CO[C@H]1CN(C)Cc1ccccc1C(F)(F)F	?	-55.1%	·	-11.3%	11.8	18.4µM*
CCCCN1C(=O)CN(C2CCCCCC2)C(=O)C1c1ccc(OC(C)C)c(OC)c1 (configuration not stated)	?	-28.3%	0.0%	-21.3%	·	?
CC1CC(C)CN(Cc2nc(N)nc(Nc3ccc4ccccc4c3)n2)C1 (configuration not stated)	20.6µM*	-57.7%	1.1%	?	?	23.1µM*
COC(=O)c1cccc(NC(=S)NCc2ccco2)c1	14.6µM*	3.8%	9.6%	3.2%	-1.4	16.4µM*
